From PubChem BioAssay (NCI)
This is part of a sample that, as a whole, favours compounds with a hit. Of some 83,000 tested, about 20% had one in any assay.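 Single-dose data. Exposure time 48 hours. Values below 10 considered active.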 Values without a mark were called inactive. Active and inactive are the calls of the source.

Assays:
Test in all cases: NCI-60 one-dose screen, 48 h (100 = growth as untreated, 0 = no growth, -100 = all killed)
Conditions in all cases: 10 µM unless noted
DU-145 prostate = system: DU-145 prostate
K-562 leukemia = system: K-562 leukemia
MALME-3M melanoma = system: MALME-3M melanoma
MDA-MB-231 breast = system: MDA-MB-231 breast
RXF 393 renal = system: RXF 393 renal
SF-268 CNS = system: SF-268 CNS
SF-539 CNS = system: SF-539 CNS
UACC-257 melanoma = system: UACC-257 melanoma
M14 melanoma = system: M14 melanoma

SMILES | growth (DU-145 prostate) | growth (K-562 leukemia) | growth (MALME-3M melanoma) | growth (MDA-MB-231 breast) | growth (RXF 393 renal) | growth (SF-268 CNS) | growth (SF-539 CNS) | growth (UACC-257 melanoma) | growth (M14 melanoma)
CCN(CC)CCC(CNc1ccnc2cc(Cl)ccc12)c1ccc(O)cc1 (centres undefined) | 91.4% | 10.6% | 93.5% | 74.1% | 52.5% | 69.5% | 88.4% | 93.4% | 6.04% (active)
O=S(=O)(NCC[C@@H]1C[C@H]1c1ccc2ccccc2c1)c1ccc(C(F)(F)F)cc1 | 96.6% | 89.2% | 88.5% | 94.6% | 109% | 89.3% | 99.9% | 100% | 96.2%
CCCCCCCCCCCCCCCCOc1ccc(S(=O)(=O)N(C)C)cc1[N+](=O)[O-] | 113% | 112% | 86.8% | 88.9% | 61.7% | 97.5% | 89.6% | 108% | 106%
Fc1[nH]nc2ccc([C@@H]3Nc4ccc5[nH]ncc5c4[C@H]4C5CCC(C5)[C@@H]34)cc12 (some centres undefined) | 15.1% | 15.1% | 48.5% | 46.2% | -6.05% (active) | 57.5% | -15.9% (active) | 82.2% | 21.2%
C=CCn1c(C)nc2cc(Nc3nc(Nc4ccc5nc(C)n(CC=C)c5c4)nc4ccccc34)ccc21 | 115% | 102% | 94.5% | 90% | 124% | 113% | 98.6% | 102% | 109%
N#CC1=C(N)Oc2nc[nH]c(=O)c2C1c1cccs1 (centres undefined) | 107% | 104% | 112% | 106% | 97.8% | 108% | 101% | 98.4% | 111%
OC(c1cc2c(Cl)cc(Cl)cc2c2cc(C(F)(F)F)ccc12)C1CCCCN1 (centres undefined) | -94.5% (active) | -75.5% (active) | -44% (active) | -73% (active) | -90.9% (active) | -82.9% (active) | -81.5% (active) | -67.1% (active) | -82.3% (active)
O=C(CS)OCC(COC(=O)CS)(COC(=O)CS)COC(=O)CS | 95.3% | 34.3% | 89.6% | 104% | 98.8% | 82.7% | 98.4% | 59.3% | 18.1%
Cc1ccc(CSCc2ccc(C(=O)NC3CC3)o2)cc1 | 80.5% | 40% | 96.4% | 35.3% | 92.7% | 83.2% | 79.8% | 93.5% | 57.3%
C#CCNC(=S)N/N=C(\C)c1ccccn1 | 15.4% | 15.2% | 12.1% | 39.5% | 6.73% (active) | 14.7% | 1.69% (active) | 16.4% | -21.7% (active)
CC(=O)O[C@H]1[C@H](CC#CC#CC[C@@H]2C[C@]3(C)[C@H]4CC=C5[C@H]6[C@@H](C)[C@H](C)CC[C@]6(C(=O)NCCN(CCN)CCN)CC[C@@]5(C)[C@]4(C)CC[C@H]3C(C)(C)[C@H]2OC(C)=O)C[C@]2(C)[C@H]3CC=C4[C@H]5[C@@H](C)[C@H](C)CC[C@]5(C(=O)NCCN(CCN)CCN)CC[C@@]4(C)[C@]3(C)CC[C@H]2C1(C)C | 86% | 18.3% | 67.8% | 59.6% | 57.9% | 87.1% | 84.2% | 96% | 63.1%
Fc1cc(-c2nnc3sc(-c4ccc(Cl)cc4)nn23)c(Cl)cc1Cl | 107% | 116% | 62% | 88.3% | 97.4% | 98% | 107% | 103% | 102%
CCCN(CCC)CC(O)COc1ccccc1C(=O)Nc1ccccc1 (centres undefined) | 96.8% | 22.3% | 62% | 96.5% | 52.5% | 73.8% | 77.3% | 61.5% | 69.3%
Nc1c(C(=O)Nc2cccc(Cl)c2)sc2ncc(Br)cc12 | 59.6% | 82.9% | 66.9% | 73.5% | 86.4% | 64.1% | 61.5% | 96% | 79.9%
COc1ccc(/C=C/C(=O)c2ccc(NC(=O)CSc3nnc(-c4ccc(Cl)cc4)n3-c3ccccc3)cc2)cc1 | 106% | 80.1% | 118% | 91% | 104% | 96.1% | 109% | 86.7% | 91.9%
CCN(CC)CCCNc1cccc2c(C)cc(OC)nc12 | 114% | 92.3% | 107% | 81% | 93.9% | 104% | 88.8% | 98.9% | 93.2%
Cc1nn(-c2ccc(Cl)cc2)c(=O)n1CCN1CCOCC1 | 78.5% | 70.1% | 59.1% | 57.3% | 42.1% | 48.4% | 67% | 73.4% | 69.8%
C/C(=C\C(=N\N=C(N)N)c1ccc(Cl)cc1)c1ccc(Cl)cc1 | -91.4% (active) | -51.7% (active) | -64.6% (active) | -73.1% (active) | -95.8% (active) | -89.2% (active) | -73.7% (active) | -72.5% (active) | -79.7% (active)
CC(=O)c1nn(-c2ccccc2)/c(=N\N=C\c2coc3ccc(F)cc3c2=O)s1 | 111% | 94.5% | 102% | 88.3% | 116% | 87.8% | 94.4% | 116% | 93.5%
NC(=S)N/N=C(/c1cccs1)C1CC1 | 105% | 69.3% | 96% | 91.4% | 102% | 99.4% | 95.7% | 39.4% | 71.3%
O=C(c1ccccc1)N(CCCCl)C(=O)N(CCCCl)C(=O)c1ccccc1 | 102% | 91.1% | 91.8% | 85.7% | 111% | 100% | 97.2% | 100% | 96.4%
COc1ccc(-c2nn(-c3cccc(Cl)c3)cc2/C=C2\C(=N)N(c3ccccc3)N=C2N)cc1 | 37.6% | 1.77% (active) | 28.8% | 59% | 85% | 47.8% | -12.8% (active) | 58.4% | 5.51% (active)
COc1ccc(C2=CC(c3ccc(OC)cc3Br)N3C=CSC3=N2)cc1 (centres undefined) | 66.2% | 9.34% (active) | 89.9% | 75% | 84.6% | 77.1% | 77.5% | 80% | 25.2%
COc1cccc(NC(=O)c2c(-c3ccccc3)c(-c3ccccc3)n[nH]c2=O)c1 | 106% | 81.9% | 101% | 102% | 103% | 105% | 101% | 97.9% | 103%
CC(C)CC(NC(=O)C(CCCN=C(N)N)NC(=O)OCc1ccccc1)C(=O)NC(CNC(=O)/C=C/c1ccccc1)C(C)C (centres undefined) | 107% | 92.3% | 107% | 109% | 107% | 107% | 96.4% | 107% | 106%
COc1cc(NCCCCC(C)N)c2nccc(C)c2c1 (centres undefined) | 111% | 80.4% | 98% | 62.9% | 89.8% | 100% | 83.9% | 107% | 95.4%
